# Measurements taken from the antibiotic and cytotoxicity screens of Wong et al. (2023).
# The whole screen tested about 39,000 compounds, of which about 3,300 (8.5%) were called active. This is one part of a sample in which actives are shown more often than they occur.
# Tested on: HepG2
# Assay: cytotoxicity call (relative viability < 0.9)
# Details: 10 µM
row,SMILES,cytotoxicity call
1,Cc1noc(C)c1S(=O)(=O)Nc1ccc2c(c1)C(=O)N([C@@H](C)CO)C[C@@H](C)[C@@H](CN(C)Cc1ccc(C(=O)Nc3ccccc3N)cc1)OCCCC[C@H](C)O2,inactive
2,C[C@H]1CCCCO[C@@H](CN(C)Cc2ccccc2)[C@@H](C)CN([C@@H](C)CO)C(=O)c2cc(NS(=O)(=O)c3cccs3)ccc2O1,active
3,COc1ccc2c(c(Br)c(C(=O)O)n2CCCOc2cccc3ccccc23)c1-c1ccccc1C,inactive
4,C[C@H](CO)N1C[C@H](C)[C@H](CN(C)C(=O)Nc2ccc(C(F)(F)F)cc2)Oc2c(NS(=O)(=O)c3ccc(Cl)cc3)cccc2C1=O,active
5,O=C(CCCCCNC(=O)OCc1ccc(CO[C@H]2C[C@@H](C3CCCCC3)C=C(C(=O)N3CCN(Cc4ccccc4)CC3)O2)cc1)NO,inactive
6,Fc1cccc(-c2csc(COc3ccccc3Cl)n2)c1,inactive
7,COc1ccc2cc(-c3cc(-c4cc(Cl)cc(Cl)c4)nn3[C@@H](C)c3ccc(C(=O)NCCC(=O)O)cc3)ccc2c1,inactive
8,COc1ccc(C(N)=O)cc1,inactive
9,COc1ccc(S(=O)(=O)N(C)C[C@H]2Oc3c(NS(=O)(=O)c4cn(C)cn4)cccc3C(=O)N([C@H](C)CO)C[C@@H]2C)cc1,inactive
10,C[C@H](NC(=O)C[C@@H]1C[C@H]2c3cc(NC(=O)Nc4ccc(C(F)(F)F)cc4)ccc3O[C@H]2[C@@H](CO)O1)c1ccccc1,inactive
11,COc1cc2c(cc1OC)C1C(=O)c3ccc4c(c3OC1CO2)C=CC(C)(C)O4 (centres undefined),active
12,COCCCNC(=O)[C@@]1(Cc2ccccc2I)c2ccccc2C(=O)N(C2CCCCC2)[C@H]1c1ccc(CO)cc1,active
13,C[C@@H]1CCCCO[C@H](CN(C)Cc2ccccc2)[C@@H](C)CN([C@@H](C)CO)C(=O)c2cc(NC(=O)NC3CCCCC3)ccc2O1,active
14,C[C@@H]1CN([C@H](C)CO)C(=O)c2cc(NC(=O)CCC(F)(F)F)ccc2O[C@@H](C)CCCCO[C@@H]1CN(C)S(=O)(=O)c1ccc(Cl)cc1,inactive
15,COCCNC(=O)C[C@@H]1CC[C@H]2[C@@H](COC[C@H](O)CN2C(=O)Nc2ccc3c(c2)OCO3)O1,inactive
16,COc1ccc(S(=O)(=O)Nc2ccc3c(c2)C(=O)N([C@@H](C)CO)C[C@H](C)[C@@H](CN(C)C(=O)Nc2ccc(C(F)(F)F)cc2)OCCCC[C@H](C)O3)cc1,active
17,C[C@H](CO)N1C[C@H](C)[C@H](CN(C)S(=O)(=O)c2cccs2)Oc2ccc(NC(=O)Cn3cnnn3)cc2CC1=O,inactive
18,COc1ccc(CN(C)C[C@H]2OCCCC[C@H](C)Oc3ccc(NS(=O)(=O)c4ccc(Cl)cc4)cc3C(=O)N([C@H](C)CO)C[C@@H]2C)cc1,inactive
19,C[C@H]1CCCCO[C@H](CN(C)C(=O)c2ccccc2)[C@@H](C)CN([C@@H](C)CO)C(=O)c2cc(NC(=O)CCC(F)(F)F)ccc2O1,inactive
20,COc1ccc(CN(C)C[C@@H]2Oc3c(NS(=O)(=O)c4cn(C)cn4)cccc3C(=O)N([C@H](C)CO)C[C@@H]2C)cc1,inactive

row,SMILES,cytotoxicity call
1,O=C(C[C@H]1CC[C@@H]2[C@H](COC[C@@H](O)CN2S(=O)(=O)c2ccc(Cl)cc2)O1)NCCN1CCCC1,inactive
2,C[C@H]1CN([C@@H](C)CO)C(=O)c2cc(C#Cc3ccc(F)cc3)cnc2O[C@H]1CN(C)Cc1ccccn1,inactive
3,C[C@H](CO)N1C[C@H](C)[C@H](CN(C)CC2CCCCC2)Oc2ccc(NC(=O)Nc3cccc4ccccc34)cc2C1=O,inactive
4,Cn1c(=O)[nH]c(=O)c2c1ncn2CCNCc1ccco1,inactive
5,C[C@@H]1CN([C@@H](C)CO)C(=O)CCCn2nncc2CO[C@H]1CN(C)C(=O)Nc1ccc(N2CCN(C)CC2)cc1,inactive
6,O=C(C[C@@H]1C[C@@H]2c3cc(NC(=O)NC4CCCC4)ccc3O[C@@H]2[C@H](CO)O1)NCc1ccc(Oc2ccccc2)cc1,inactive
7,CN1CCN(C)[C@@H](CO)C1,inactive
8,C[C@H](CO)N1C[C@H](C)[C@@H](CN(C)Cc2ccc(-c3ccccc3)cc2)Oc2ccc(NC(=O)Nc3ccccc3)cc2CC1=O,active
9,COc1ccc(C(=O)Nc2ccc(CN3C(=O)[C@]4(O[C@H](CC(=O)N(CCO)Cc5ccccc5)[C@@H]([Si](C)(C)c5ccc(OC)cc5)[C@@H]4C)c4ccccc43)cc2)cc1,inactive
10,C[C@H]1CN([C@@H](C)CO)C(=O)c2cccc(NC(=O)Nc3ccc(C(F)(F)F)cc3)c2O[C@@H]1CN(C)C(=O)NC1CCCCC1,active
11,CC(Cc1ccc(O)c(O)c1)C(C)Cc1ccc(O)c(O)c1 (centres undefined),inactive
12,COc1ccc(NC(=O)Nc2ccc3c(c2)C(=O)N([C@@H](C)CO)C[C@@H](C)[C@H](CN(C)C(=O)Nc2cccc4ccccc24)OCCCC[C@@H](C)O3)cc1,inactive
13,C[C@@H]1CN([C@@H](C)CO)C(=O)c2cc(NC(=O)CCC(F)(F)F)ccc2O[C@@H]1CN(C)Cc1ccc(Oc2ccccc2)cc1,active
14,O=C(NC(Cc1cc(=O)[nH]c2ccccc12)C(=O)O)c1ccc(Cl)cc1 (centres undefined),active
15,C[C@@H]1CN([C@@H](C)CO)C(=O)c2cccc(NC(=O)c3nc4ccccc4s3)c2O[C@@H]1CN(C)CC1CCCCC1,active
16,C[C@@H]1CN([C@@H](C)CO)C(=O)Cc2cc(NC(=O)Nc3ccccc3)ccc2O[C@H]1CN(C)Cc1ccc(Cl)c(Cl)c1,inactive
17,COc1ccc(NC(=O)N(C)C[C@H]2Oc3ccc(NC(=O)CCN4CCOCC4)cc3CC(=O)N([C@H](C)CO)C[C@H]2C)cc1,inactive
18,COc1ccc([C@H]([C@H](Cc2ccccc2)OC(C)=O)N(C[C@H](/C=C/c2ccccc2)NC(=O)C(Cl)(Cl)Cl)[C@@H](Cc2ccccc2)C(OC)OC)cc1,inactive
19,S=c1[nH]c2ccccc2s1,inactive
20,COc1ccccc1CNC(=O)C[C@@H]1C[C@H]2c3cc(NS(=O)(=O)c4ccc(F)cc4)ccc3O[C@H]2[C@@H](CO)O1,inactive

row,SMILES,cytotoxicity call
1,C[C@H](CO)N1C[C@H](C)[C@@H](CN(C)Cc2ccc(C(F)(F)F)cc2)Oc2ccc(NC(=O)CCCCCC(=O)Nc3ccccc3N)cc2CC1=O,inactive
2,CC(C)N1C[C@H](C)[C@@H](CN(C)Cc2ccc(Oc3ccccc3)cc2)Oc2c(NC(=O)c3cccnc3)cccc2C1=O,inactive
3,C[C@@H]1CN([C@H](C)CO)C(=O)c2cccc(NC(=O)Nc3cccc4ccccc34)c2O[C@@H]1CN(C)S(=O)(=O)c1ccccc1,inactive
4,CCCC[P+](CCCC)(CCCC)Cc1ccc(NC(=O)[C@H](Cc2ccc3ccccc3c2)N/C(=N/C2CCCCC2)NC2CCCCC2)cc1,inactive
5,O=C(O)CCC(=O)c1ccc(-c2ccccc2)cc1,inactive
6,CCC(=O)Nc1ccc2c(c1)OC[C@@H](C)N(C(=O)CN1CCOCC1)C[C@@H](C)[C@H](OC)CN(C)C2=O,inactive
7,C[C@H]1CCCCO[C@H](CN(C)Cc2ccncc2)[C@@H](C)CN([C@@H](C)CO)C(=O)c2cc(NC(=O)NC3CCCCC3)ccc2O1,inactive
8,c1ccc2c([C@@H]3CCCN3)cccc2c1,inactive
9,C[C@@H]1CN([C@@H](C)CO)C(=O)Cc2cc(NC(=O)Nc3cccc4ccccc34)ccc2O[C@H]1CN(C)S(=O)(=O)c1ccc(Cl)cc1,inactive
10,CO[C@H]1CN(C)C(=O)c2cc(NC(=O)NC(C)C)ccc2OC[C@H](C)N(Cc2ccc(-c3ccccn3)cc2)C[C@H]1C,inactive
11,CCOC(=O)/C=C/C(=O)N1CCC=CC1=O,active
12,C[C@@H]1CN([C@H](C)CO)C(=O)Cc2cc(NC(=O)Cn3cnnn3)ccc2O[C@H]1CN(C)Cc1ccc(Cl)c(Cl)c1,inactive
13,C[C@@H]1CN([C@@H](C)CO)C(=O)c2cc(NC(=O)CCC(F)(F)F)ccc2O[C@@H](C)CCCCO[C@H]1CN(C)Cc1ccc(C(=O)O)cc1,inactive
14,Cc1noc(C)c1NC(=O)Nc1cccc2c1O[C@@H](CN(C)Cc1ccc(C(F)(F)F)cc1)[C@@H](C)CN([C@H](C)CO)C2=O,inactive
15,Cc1nc2ccc([N+](=O)[O-])cc2s1,inactive
16,CC1(C)C=Cc2cc3ccc(=O)oc3cc2O1,inactive
17,Cc1noc(C)c1NC(=O)Nc1ccc2c(c1)CC(=O)N([C@H](C)CO)C[C@@H](C)[C@@H](CN(C)C(=O)NC(C)C)O2,inactive
18,O=C(C[C@H]1CC[C@H]2[C@@H](COC[C@@H](O)CN2S(=O)(=O)c2ccc(F)cc2)O1)N[C@H]1CCN(Cc2ccccc2)C1,inactive
19,Cc1ccc(S(=O)(=O)Nc2ccc3c(c2)CC(=O)N([C@@H](C)CO)C[C@H](C)[C@H](CN(C)Cc2ccc(Oc4ccccc4)cc2)O3)cc1,inactive
